Assay results taken from PubChem BioAssay AID624330 (Southern Research Specialized Biocontainment Screening …, 2012).
Screen size: about 340,000 compounds; about 2,100 (0.62%) were called active.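 The calls were made as follows: active = first-screen hits whose inhibition reached a set limit at any dose in the follow-up dose series; inconclusive = inhibition above the set first-screen limit but never retested; inactive = the rest.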 A selection follows. Results with a measured potency or affinity are listed apart.

target: Rac GTPase-activating protein 1 (Homo sapiens) (UniProt Q9H0H5); experiment: MgcRacGAP GTPase-activating activity inhibitors, confirmation, biochemical, ADP Hunter fluorescence, primary and confirmatory (AID 624330); conditions: MgcRacGAP-stimulated Rac1 GTP hydrolysis, at 30 µM, stronger effect = higher value, GST-tagged Rac1 F28L mutant substrate;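 also: fluorescence reports GDP produced by GAP-driven GTP hydrolysis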
Sequence (Q9H0H5 whole entry, looked up): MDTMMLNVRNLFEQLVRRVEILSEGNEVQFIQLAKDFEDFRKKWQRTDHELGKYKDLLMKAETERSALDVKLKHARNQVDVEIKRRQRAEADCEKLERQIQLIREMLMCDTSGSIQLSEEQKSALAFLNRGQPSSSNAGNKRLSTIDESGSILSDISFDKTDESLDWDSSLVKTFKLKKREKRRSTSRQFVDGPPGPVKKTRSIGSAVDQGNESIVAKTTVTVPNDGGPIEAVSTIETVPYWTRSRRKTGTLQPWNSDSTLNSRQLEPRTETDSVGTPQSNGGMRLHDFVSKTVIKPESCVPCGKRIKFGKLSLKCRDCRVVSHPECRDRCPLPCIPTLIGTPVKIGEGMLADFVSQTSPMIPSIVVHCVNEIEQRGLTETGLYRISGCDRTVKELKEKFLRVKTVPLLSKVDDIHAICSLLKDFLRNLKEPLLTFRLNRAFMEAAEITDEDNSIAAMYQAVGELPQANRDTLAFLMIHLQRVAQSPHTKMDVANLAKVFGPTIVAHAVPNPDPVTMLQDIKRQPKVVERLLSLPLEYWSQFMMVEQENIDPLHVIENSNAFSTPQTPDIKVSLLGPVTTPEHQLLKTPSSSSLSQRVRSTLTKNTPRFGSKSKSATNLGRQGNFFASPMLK

inhibition, inactive:
COc1ccc(N2CC(C(=O)OCC(=O)c3ccc(C)cc3)CC2=O)cc1 (stereo not drawn) -1.09%
COC(=O)C1CC(=O)N(c2ccc(C)cc2)C1 (stereo not drawn) 1.9%
COc1cccc(N2CC(NC(=O)c3ccc4ccccc4c3)CC2=O)c1 (stereo not drawn) 6.5%
COC(=O)c1ccc(OC(=O)C2CC(=O)N(c3cccc(C)c3)C2)cc1 (stereo not drawn) -2.41%
O=C(COC(=O)c1ccccc1Cl)NCc1ccco1 6.58%
CC(C)=CCN1CCN(CCCn2cccn2)CC1CCO (stereo not drawn) 0.56%
CC(=O)Nc1ccc(S(=O)(=O)Nc2nccc(/C=C/c3ccc(Cl)cc3)n2)cc1 -0.65%
COCC1CCN(C(=O)c2cc(COc3ccc(OC)cc3Cl)on2)C1 (stereo not drawn) 10.9%
COC(=O)C1(Cc2ccc(O)cc2)OC(=O)C(O)=C1c1ccc(O)cc1 (stereo not drawn) 16.3%
Cc1ccc(S(=O)(=O)c2ccc(C)cc2)cc1 5.53%
CC(=O)Nc1ccc(S(=O)(=O)c2ccc(C)cc2)cc1 10.7%
COc1cc(C(=O)NCCC(=O)N2CCC3(CC2)NCCc2[nH]cnc23)cc(OC)c1OC 1.24%
CCC1CCCCN1C(=S)NC(=O)c1ccc(F)c(S(=O)(=O)N2CCOCC2)c1 (stereo not drawn) 0.38%
Oc1ccc(/C(Cc2ccccn2)=N\Nc2ccccc2)c(O)c1 13.1%
Cc1nc(C/C(=N\Nc2ccccc2)c2ccc(O)cc2O)cs1 10.9%
Cc1nc(CC(=O)c2ccc(O)cc2O)cs1 -0.73%
O=C(Cc1cscn1)c1ccc(O)cc1O 0.47%
C#CCOCCOCCOCCNc1nc(N2CCN(C(=O)CCCCCCCCCCNC(=O)[C@@H](CCC(=O)O)n3cc(CCCCCN)nn3)CC2)nc(N2CCN(C(=O)CCCCCCCCCCNC(=O)[C@@H](CCC(=O)O)n3cc(CCCCCN)nn3)CC2)n1 0.63%
CCn1c(C)nc2c(C)[n+](CC(=O)c3ccc(Br)cc3)ccc21 8.56%
CSc1nnc2ccc(-c3ccccn3)nn12 -3.72%
COc1ccc(NC2CCCN(C(=O)c3cccc(C)n3)C2)cc1OC (stereo not drawn) 26.1%
Oc1cccc(/C=N/Nc2ncnc3c2ncn3Cc2ccccc2)c1 15.2%
COc1cccc(/C=N/Nc2ncnc3c2ncn3Cc2ccccc2)c1O 7.53%
COc1cccc(C2C(C(=O)c3cccs3)=C(O)C(=O)N2CCN2CCOCC2)c1OC (stereo not drawn) 10.9%
Cc1cn([C@H]2C[C@H](O)[C@@H](CNCc3ccccc3)O2)c(=O)[nH]c1=O 7%
O=c1ccn([C@@H]2O[C@H](CNCC3=Cc4cc(O)ccc4OC3)[C@@H](O)[C@H]2O)c(=O)[nH]1 20%
COC(=O)c1ccc(CNC(=O)C2CCC(=O)N(CCc3ccccc3)C2)cc1 (stereo not drawn) 6.06%
Cn1c(=O)c([N+](=O)[O-])c(NCc2ccccc2Cl)c2ccccc21 8.45%
O=c1/c(=C\c2ccc3c(c2)OCO3)sc2n1CCCN=2 8.3%
O=c1/c(=C\c2ccc(F)cc2)sc2n1CCCN=2 -5.16%
CN(C)c1ccc(/C=c2\sc3n(c2=O)CCCN=3)cc1 9.18%
O=c1/c(=C/c2ccc([N+](=O)[O-])cc2)sc2n1CCCN=2 9.61%
COc1ccc(CCNS(=O)(=O)c2cn(C)c(=O)n(C)c2=O)cc1OC -1.5%
CCc1ccccc1NC(=O)NCc1ccccn1 7.56%
Cc1ccc(C)c2c1cc(C)c1nnc(SCC(=O)Nc3nc4c(s3)CCCC4)n12 6.82%
CC1=NN(c2cccc(F)c2)C(=O)/C1=C/c1ccc(N(C)C)cc1 4.18%
CC(=O)N1/C(=C/c2ccc(N(C)C)cc2)C(=O)c2ccccc21 10.6%
CCOC(=O)C1=NN(c2ccccc2)C(=O)/C1=C\c1ccc(N(C)C)cc1 14.6%
CCOC(=O)CC1=NN(c2ccccc2)C(=O)/C1=C\c1ccc(N(C)C)cc1 12%
CN(C)c1ccc(/C=C/c2nc3ccccc3c(=O)n2-c2ccc(C(=O)O)cc2)cc1 21.8%
CN(C)c1ccc(/C=C2\CCCc3c2nc2ccccc2c3C(=O)O)cc1 28.8%
CN(C)c1ccc(/C=C2\CCCCC2=O)cc1 22%
CN(C)c1ccc(/C=C2\SC(=O)N(CC(O)Cn3c4ccccc4c4ccccc43)C2=O)cc1 (stereo not drawn) 9.97%
Cc1ccc(/C=C/C(=O)OCC(=O)NCCN2C(=O)CSC2=O)o1 5.03%
Cc1nc(CNC(=O)C2CCC(=O)N(CCc3ccc(Cl)cc3)C2)sc1C (stereo not drawn) 10.8%
COc1cc(/C=N/Nc2nc(Nc3ccccc3)nc(N3CCOCC3)n2)ccc1OC(=O)c1ccco1 8.66%
CN(c1ccc(Cl)cc1)c1cc(=O)n(C)c2ccccc12 -1.02%
CN(C)c1ccc(-c2n(C)c3ccccc3[n+]2C)cc1 3.74%
O=C(Nc1ccc([N+](=O)[O-])cc1)c1cccc([N+](=O)[O-])c1 16.6%
Cc1ccc(NC(=O)c2cccc(Oc3ccc([N+](=O)[O-])cc3)c2)c(C(=O)O)c1 7.38%
Cc1cc(NC(=O)CN2C(=O)NC(C)(CC(C)C)C2=O)no1 (stereo not drawn) 3.59%
COc1ccc(C(=O)O)cc1NC(=S)NC(=O)/C=C/c1ccc(C(C)C)cc1 14.7%
CCOC(CN=c1nc(N(C)C)ss1)OCC 30.1%
COC(=O)c1cc(=O)n(Cc2cccs2)c(=NCc2cccs2)s1 3.47%
Cc1cc(C2(O)C(=O)Nc3ccccc32)ccc1F (stereo not drawn) -6.52%
COc1cccc(-c2cc(C(F)(F)F)n3nc(C(=O)Nc4c(C)n(C)n(-c5ccccc5)c4=O)cc3n2)c1 7.24%
O=C(Nc1ccccc1Cl)c1ccc(C(=O)Nc2ccccc2Cl)cc1 3.72%
O=C(Nc1ccccc1Cl)Nc1ccccc1Cl 10.3%
